Screening results deposited in PubChem by National Center for Advancing Translational Sciences (NCATS).
A selection: hits, their analogues and other compounds. The true share with any hit is near 3.1%.
EPAC1 agonist = validation of human EPAC1 agonists; EPAC1 Rap1b BODIPY-GDP exchange, fluorescence; actives 1% (n = 16,000); Potency, µM, without a hit: max response, positive = active, usual class: activators; AID 1645883; O95398; also: nearly all actives have a fitted effect of over 70% in size
Target sequence (O95398 whole entry, looked up): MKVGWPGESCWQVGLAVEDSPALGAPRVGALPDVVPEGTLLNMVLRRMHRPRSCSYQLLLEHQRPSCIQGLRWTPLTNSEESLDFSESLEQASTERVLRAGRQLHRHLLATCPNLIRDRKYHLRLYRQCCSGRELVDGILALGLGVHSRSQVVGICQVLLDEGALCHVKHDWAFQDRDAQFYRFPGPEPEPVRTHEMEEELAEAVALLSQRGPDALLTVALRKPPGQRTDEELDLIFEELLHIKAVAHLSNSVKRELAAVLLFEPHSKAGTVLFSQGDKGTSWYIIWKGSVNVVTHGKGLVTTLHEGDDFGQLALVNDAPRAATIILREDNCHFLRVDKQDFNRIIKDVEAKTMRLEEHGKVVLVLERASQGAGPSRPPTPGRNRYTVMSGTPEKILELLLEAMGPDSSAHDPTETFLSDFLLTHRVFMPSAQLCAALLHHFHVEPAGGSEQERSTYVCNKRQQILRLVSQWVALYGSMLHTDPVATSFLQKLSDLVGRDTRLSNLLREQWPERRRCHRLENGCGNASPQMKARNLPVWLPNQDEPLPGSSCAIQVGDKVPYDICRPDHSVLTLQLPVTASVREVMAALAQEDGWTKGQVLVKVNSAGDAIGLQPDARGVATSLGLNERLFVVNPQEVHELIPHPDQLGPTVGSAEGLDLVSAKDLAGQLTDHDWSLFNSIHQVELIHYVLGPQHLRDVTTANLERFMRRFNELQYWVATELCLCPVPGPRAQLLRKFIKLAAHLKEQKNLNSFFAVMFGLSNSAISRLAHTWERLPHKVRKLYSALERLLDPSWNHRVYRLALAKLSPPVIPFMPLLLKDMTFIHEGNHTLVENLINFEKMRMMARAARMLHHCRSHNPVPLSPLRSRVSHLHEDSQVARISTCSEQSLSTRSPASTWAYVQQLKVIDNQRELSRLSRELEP
EPAC2 ant val = human EPAC2 antagonism, validation. actives 1.7% (n = 16,000). AID 1645886. Potency, µM (top dose mostly 112 µM), without a hit: at the highest dose activity, negative = inhibition, actives largely listed as inhibitors. EPAC2 Rap1B BODIPY-GDP exchange, fluorescence;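 also: 100% = activation by cAMP agonist control; nearly all actives have a fitted effect of over 40% in size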
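Fluorescent exchange read-out: 100 nM EPAC2 with 250 nM RAP1B–BODIPY-GDP and 50 uM GDP; BODIPY-GDP release lowers fluorescence. Read at 480/540 nm every 5 min for 30 min at room temperature; normalized to 6.5 mM cAMP.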
* = called active by the depositor; ? = inconclusive; · = no result given; ! = not confirmed by another sample. Calls follow the shape of the dose curve; as a rule, active = well fitted curve in the direction sought with a large enough effect; inconclusive = small, poorly fitted or top-dose-only effect, or another doubt; inactive = no such curve, though single readings can be large; an effect the other way counts as inactive or inconclusive. Unless noted, % is scaled to controls: 0 for no effect and ±100 for the full control effect; potency is read from the fitted curve at half-maximal effect.

SMILES	EPAC1 agonist	EPAC2 ant val
CC(=O)c1ccccc1-c1ccc2c(c1)CC(CNC(=O)c1ccnc(Cl)c1)O2 (stereo not drawn)	-9%	?
COc1ccc(CN2CCCC(c3nc(-c4ccncc4)ncc3-c3ccccc3C)C2)c(OC)c1 (stereo not drawn)	16%	?
CC(=O)Oc1ccc2c(c1)CC[C@@H]1[C@@H]2CC[C@]2(C)[C@@H](O)CC[C@@H]12	28µM*	88%
CCc1nc(CN2CCOc3ccc(C(O)C4CCCCC4)cc3C2)c(C)[nH]1 (stereo not drawn)	-4%	-15%
CC(=C\c1ccccc1)/C=C1/SC(=S)N(CC(=O)O)C1=O	-31%	?
N[C@@H](Cc1ccc(O)c(O)c1)C(=O)O	-1%	1%
O=C(O)[C@H](O)[C@@H](O)[C@H](O)[C@H](O)CO	-15%	-10%
CCC(C)[C@H]1COCCS(=O)(=O)N1Cc1ccccc1F (stereo partly drawn)	-52%	?
O=C(c1cccc(F)c1)N1CCC[C@@]2(CCN(c3cccc(-c4ccccc4)c3)C2)C1	-39%	-28%
Cc1nc2ccccc2nc1/C=C/c1ccc(N(C)C)cc1	-53%	?
CCN(CC)CCNC(=O)c1cnn(-c2nccc(-c3cc4ccccc4o3)n2)c1C	-5%	-7%
O=C(NCc1nnc2n1CCN(Cc1cc(F)cc(F)c1)CC2)c1cccc(F)c1	5%	-25%
COc1ccccc1N1CCN(c2nc(CNC(=O)C3CC34CCCC4)nc3ccccc23)CC1 (stereo not drawn)	14%	?
CC(C)C[C@@H](COc1ccccc1)N1CCN(CCc2ccccc2)CCC1=O	-12%	32µM*
COc1ccccc1N1CCN(c2nc(CNC(=O)c3ccccc3F)nc3ccccc23)CC1	7%	?
COC(=O)c1cn([C@@H]2C[C@@H](C(=O)N3CCCCCC3)N(Cc3cc4ccccc4s3)C2)nn1	-7%	?
CCCCN(CCCC)c1ccc(/C=C/c2ccnc3ccccc23)cc1	112µM*	130%
NC(=O)CC[C@@H]1NC(=O)[C@H](Cc2ccccc2)NC(=O)[C@H](Cc2ccc(O)cc2)NC(=O)CCSSC[C@@H](C(=O)N2CCC[C@H]2C(=O)N[C@@H](CCCN=C(N)N)C(=O)NCC(N)=O)NC(=O)[C@H](CC(N)=O)NC1=O	4%	-22%
Cn1cnnc1Sc1ccc(CN2CCOc3ccc(C4=Cc5ccccc5C4)cc3C2)o1	-12%	?
O=C(c1cnccn1)N1CCC2(CCCN(C(c3ccccc3)c3ccccc3)C2)CC1	-34%	?
Nc1ncnc2c1nc(Br)n2C1OC2COP(=O)(O)O[C@@H]2C1O (stereo partly drawn)	0.45µM*	1.3µM*
CCCCCCCCCC[n+]1ccc(/C=C/c2c(C)[nH]c3ccccc23)cc1	25µM*	371%
COc1ccccc1CNc1ccnc(-c2cccc(C#N)c2)n1	5%	?
Cc1ncc(Cc2ccccc2)c(C2CCN(S(=O)(=O)C[C@]34CC[C@H](CC3=O)C4(C)C)CC2)n1	29%	?
O=C(c1cccc(N2CCCC2=O)c1)N1CCC(Oc2cccc(CN3CCN(c4ccccn4)CC3)c2)CC1	-19%	-22%
SMILES	EPAC1 agonist	EPAC2 ant val
COC(=O)C1=C(C)NC(C)=C(C(=O)OCCCN2CCC(c3ccccc3)(c3ccccc3)CC2)C1c1cccc([N+](=O)[O-])c1 (stereo not drawn)	112µM*!	-9%
CCOc1nc2cccc(C(=O)OC(C)OC(=O)OC3CCCCC3)c2n1Cc1ccc(-c2ccccc2-c2nn[nH]n2)cc1 (stereo not drawn)	?	56µM*
CN(C)c1ccc(/C=C/c2ccnc3ccccc23)cc1Cl	13%	?
COCCn1c(=O)c(-c2cc(F)cc(F)c2)nc2cnc(Nc3cccc(OC)c3)nc21	89µM*	0%
NCCC[C@H](N)C(=O)O	6%	4%
COc1ccccc1-c1nc(N(C)Cc2ccco2)c2ccccc2n1	-1%	?
COc1ccc(S[C@@H]2C[C@@H](C(=O)Nc3ccc4nccnc4c3)N(C3Cc4ccccc4C3)C2)cc1	-2%	-22%
COc1cccc(-c2nc(NCc3ccccc3OC)c3ccccc3n2)c1	?	-23%
COc1ccccc1CNC(=O)c1cnn(-c2nccc(-c3cccs3)n2)c1C	15%	-17%
Cc1cc(/C=C/c2ccnc3ccccc23)ccc1N(C)C	100µM*	150%
CCc1cc(C(=O)NCC2Cc3cc(C)cc(-c4cc(C(C)=O)ccc4F)c3O2)n(C)n1 (stereo not drawn)	1%	?
COc1ccc(C(=O)N2CCC3(CC2)CN(c2ccncc2)C3)cc1	100µM*	-30%
CO[C@H]1C=CO[C@@]2(C)Oc3c(C)c(O)c4c(O)c(c5c(c4c3C2=O)=NC2(CCN(CC(C)C)CC2)N=5)NC(=O)/C(C)=C\C=C/[C@H](C)[C@H](O)[C@@H](C)[C@@H](O)[C@@H](C)[C@H](OC(C)=O)[C@@H]1C	-31%	?
NCCCC[C@H](N)C(=O)O	-3%	-12%
COC(=O)c1ccccc1NS(C)(=O)=O	-34%	?
c1ccc(-c2csc(-c3nc4ccccc4[nH]3)n2)cc1	?	-15%
CCCCCCCCCCCCCCCC[N+](C)(C)CC	-65%	56µM*
COc1ccc(-c2oc3ccccc3c(=O)c2O)cc1OC	6%	-10%
CCC1C(=O)NCCN1Cc1ccc2c(c1)CN(Cc1cccc(OC)c1OC)CCO2 (stereo not drawn)	7%	-6%
CCCCC[C@H](O)/C=C/[C@H]1[C@H](O)CC(=O)[C@@H]1C/C=C\CCCC(=O)O	-13%	-11%
COc1cccc(Nc2ncc3nc(-c4cn(C)c5ccccc45)c(=O)n(C[C@H]4CCCO4)c3n2)c1	112µM*	9%
c1ccc(-c2onc(-c3ccco3)c2-c2ccc3[nH]ccc3c2)cc1	112µM*	?
COc1ccccc1CNc1nc(-c2cccc(NS(C)(=O)=O)c2)nc2ccccc12	100µM*	-22%
CC[C@]1(O)C[C@H]2CN(CCC3=c4ccccc4=N[C]3[C@@](C(=O)OC)(c3cc4c(cc3OC)N(C)[C@H]3[C@@](O)(C(N)=O)[C@H](O)[C@]5(CC)C=CCN6CC[C@]43[C@@H]65)C2)C1	20%	-14%
COc1cccc(Nc2ncc3nc(C)c(=O)n(C[C@H]4CCCO4)c3n2)c1	6%	-11%
COc1ccc2[nH]cc(CCNc3ccnc(-c4ccoc4)n3)c2c1	-59%	89µM*
